Test results: the supplement of paper PMC6607015
Structures can show the parent of a compound that is named as a salt.

Experiments:
Settings in all cases: compound concentration in added solution (µM; 5 µl added to 20 µl cells): 10; 18 h
A431 [1] = test: LBPA endosome anti-LBPA integrated intensity (sum per cell), Z-score; higher = more LBPA staining
Summary of the method: (§1)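 In duplicate 384-well imaging plates, 3,500 HeLa MZ or A431 cells in 20 µl per well were seeded onto 5 µl of 10 µM compound solution. The cells were incubated for 18 h, fixed in 4% PFA and stained with 6C4 anti-LBPA antibody, filipin, propidium iodide and CellTracker green before four 20× images were acquired per well. Values are AcuityXpress-normalised Z-scores of per-cell integrated LBPA or filipin intensity, obtained by MetaXpress segmentation over the whole cell or in LBPA endosomes.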

HeLa MZ [2] = test: as above
Summary of the method: as §1

A431 [3] = test: whole-cell filipin (free cholesterol) integrated intensity, Z-score; higher = more cholesterol staining
Summary of the method: as §1

HeLa MZ [4] = test: as above
Summary of the method: as §1

A431 [5] = test: filipin (cholesterol) integrated intensity within LBPA endosomes, Z-score; higher = more cholesterol in LBPA endosomes
Summary of the method: as §1

HeLa MZ [6] = test: as above
Summary of the method: as §1

Structure (SMILES) | LBPA endosome anti-LBPA integrated intensity (z-score) (A431 [1]) | LBPA endosome anti-LBPA integrated intensity (z-score) (HeLa MZ [2]) | whole-cell filipin (z-score) (A431 [3]) | whole-cell filipin (z-score) (HeLa MZ [4]) | filipin (z-score) (A431 [5]) | filipin (z-score) (HeLa MZ [6])
CCc1cccc(CC)c1NC(=O)CN(CC(=O)O)CC(=O)O [Etifenin] | -0.633 | -1.24 | -0.798 | -0.697 | -0.521 | -0.638
CCCCOc1ccc(CC(=O)NO)cc1 [Bufexamac] | -0.196 | -0.501 | -0.337 | -0.569 | -0.313 | -0.483
CS(=O)(=O)c1ccc(C2=C(c3ccccc3)C(=O)OC2)cc1 [Rofecoxib] | -0.672 | -1.7 | -1.07 | -0.451 | -0.59 | -0.599
Nc1nc(N)nc(-c2cc(Cl)ccc2Cl)n1 [Irsogladine maleate] | -0.232 | 0.679 | -0.0416 | 0.316 | -0.334 | -0.292
Nc1ccc(S(=O)(=O)c2ccc(N)cc2)cc1 [Dapsone] | -0.514 | -0.767 | -0.45 | -0.817 | -0.55 | -0.603
CCOc1ccc(Cc2nccc3cc(OCC)c(OCC)cc23)cc1OCC [Ethaverine hydrochloride] | 0.203 | 2.53 | 0.476 | 0.57 | -0.238 | 0.366
CC(C)(Oc1ccc(CCNC(=O)c2ccc(Cl)cc2)cc1)C(=O)O [Bezafibrate] | -0.429 | -0.597 | -0.437 | -0.728 | -0.456 | -0.612
CC(=O)OCC(=O)[C@@]12OC(C)(C)O[C@@H]1C[C@H]1[C@@H]3C[C@H](F)C4=CC(=O)C=C[C@]4(C)[C@@]3(F)[C@@H](O)C[C@@]12C [Fluocinonide] | -0.115 | -0.842 | -0.144 | -0.284 | -0.311 | -0.49
CC(C)C(=O)Nc1ccc([N+](=O)[O-])c(C(F)(F)F)c1 [Flutamide] | -0.32 | 0.353 | -0.407 | -0.0656 | -0.384 | -0.392
C=CC1=C(C(=O)O)N2C(=O)[C@@H](NC(=O)/C(=N\O)c3csc(N)n3)[C@H]2SC1 [Cefdinir] | -0.422 | -0.414 | -0.315 | -0.322 | -0.385 | -0.46
Cc1cccc(C)c1NC(=O)C1CCCCN1C (centres undefined) [Mepivacaine hydrochloride] | -0.256 | 0.0426 | 0.297 | 0.327 | -0.328 | -0.202
CC(N/C(=N\C#N)Nc1ccncc1)C(C)(C)C (centres undefined) [Pinacidil] | -0.477 | -0.897 | -0.717 | -0.503 | -0.45 | -0.559
Cc1c(N(C)C)c(=O)n(-c2ccccc2)n1C [Amidopyrine] | -0.435 | -0.447 | -0.729 | 0.0263 | -0.495 | -0.518
COc1cc2nc(N3CCN(C(=O)C4COc5ccccc5O4)CC3)nc(N)c2cc1OC (centres undefined) [Doxazosin mesylate] | 3.8 | 3.08 | 2.89 | 1.62 | 2.83 | 2.39
CC(C)[C@H](N)C(=O)OCCOCn1cnc2c(=O)nc(N)[nH]c21 [Valacyclovir hydrochloride] | -0.418 | 0.0601 | -0.723 | -0.237 | -0.459 | -0.357
CN(C)CCN(Cc1cccs1)c1ccccn1 [Methapyrilene hydrochloride] | -0.506 | 0.465 | -0.777 | -0.37 | -0.539 | -0.0761
O=C(O)CCC(=O)c1ccc(-c2ccccc2)cc1 [Fenbufen] | -0.493 | 0.243 | -0.496 | -0.311 | -0.512 | -0.583
CC/C(=C(/CC)c1ccc(O)cc1)c1ccc(O)cc1 [Diethylstilbestrol] | -0.432 | -0.702 | -0.0535 | -0.813 | -0.37 | -0.493
C=C1c2cccc(O)c2C(=O)C2=C(O)[C@]3(O)C(=O)C(C(N)=O)=C(O)[C@@H](N(C)C)[C@@H]3[C@@H](O)[C@H]12 [Methacycline hydrochloride] | -0.461 | -0.934 | 0.119 | -0.217 | -0.402 | -0.642
